About 2,200 (0.71%) of roughly 310,000 compounds showed an effect of 50% or more. The effect is printed as a negative number. This is one part of a sample in which strong results are shown more often than they occur.
biological target: human ether-à-go-go-related gene (hERG) potassium channel (human, UniProt Q12809); experiment: primary screen, population patch clamp on CHO cells stably expressing hERG; higher = less effect of the substance
Method: Briefly, Chinese hamster ovary (CHO) cells stably expressing the hERG channel were dislodged from tissue culture flasks and dispensed into PPC plates. […] During the recording, background leak currents were estimated by a 100 ms step to -80 mV from an initial holding potential of -70 mV and subtracted from the subsequent current measurement. The campaign was conducted in two phases using slight differences in recording protocol. In the first phase, the initial voltage pulse used a 100 ms step to -30 mV from a holding potential of -70 mV, a 2 s conditioning step to +25 mV, and a 2 s test step to -30 mV. During the second phase of the screen, the potential during the conditioning step was raised to +45 mV. In both phases of the campaign, a secondary voltage pulse was applied using the same parameters as the second phase initial pulse. The initial and secondary pulses were applied in the absence of compound, and upon application of 1 μM and 10 μM test concentrations. Small molecule effects on hERG current density were quantified by […].

Chain of human ether-à-go-go-related gene (hERG) potassium channel (Q12809 whole entry, looked up): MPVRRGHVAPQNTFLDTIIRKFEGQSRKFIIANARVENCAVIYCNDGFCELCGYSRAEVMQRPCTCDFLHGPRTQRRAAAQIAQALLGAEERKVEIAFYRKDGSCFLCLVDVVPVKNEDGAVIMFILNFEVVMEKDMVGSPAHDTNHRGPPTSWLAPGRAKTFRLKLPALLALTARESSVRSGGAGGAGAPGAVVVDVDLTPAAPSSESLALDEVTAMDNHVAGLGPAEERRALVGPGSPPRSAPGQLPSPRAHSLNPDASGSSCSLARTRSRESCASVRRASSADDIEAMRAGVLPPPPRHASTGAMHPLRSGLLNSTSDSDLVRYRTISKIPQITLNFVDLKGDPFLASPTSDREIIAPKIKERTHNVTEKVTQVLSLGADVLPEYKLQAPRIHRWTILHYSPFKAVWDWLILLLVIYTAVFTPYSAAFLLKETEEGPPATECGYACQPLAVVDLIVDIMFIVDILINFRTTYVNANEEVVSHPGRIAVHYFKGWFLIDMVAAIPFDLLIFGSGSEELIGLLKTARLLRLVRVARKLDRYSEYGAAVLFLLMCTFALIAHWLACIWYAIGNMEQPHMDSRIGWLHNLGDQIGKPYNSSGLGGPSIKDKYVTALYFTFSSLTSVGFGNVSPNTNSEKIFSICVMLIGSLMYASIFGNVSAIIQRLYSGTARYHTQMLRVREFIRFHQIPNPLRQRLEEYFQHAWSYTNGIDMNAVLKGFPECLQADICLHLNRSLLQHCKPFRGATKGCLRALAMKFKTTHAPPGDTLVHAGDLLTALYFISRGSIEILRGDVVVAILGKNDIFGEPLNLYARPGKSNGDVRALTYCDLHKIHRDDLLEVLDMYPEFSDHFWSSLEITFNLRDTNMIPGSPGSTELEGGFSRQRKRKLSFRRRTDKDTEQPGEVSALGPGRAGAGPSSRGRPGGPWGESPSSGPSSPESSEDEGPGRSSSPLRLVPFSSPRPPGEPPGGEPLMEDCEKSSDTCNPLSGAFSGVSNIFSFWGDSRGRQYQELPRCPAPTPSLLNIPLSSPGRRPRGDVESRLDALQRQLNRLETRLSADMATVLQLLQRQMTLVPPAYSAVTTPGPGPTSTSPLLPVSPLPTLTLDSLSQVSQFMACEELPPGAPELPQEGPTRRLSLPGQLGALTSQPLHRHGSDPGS

| Structure (SMILES) | hERG current change (%, negative = inhibition) at 1uM |
| --- | --- |
| CCN(CC)S(=O)(=O)c1cccc(C(=O)Oc2cccc(NC(=O)c3cccs3)c2)c1 | 7.05% |
| O=C(Nc1ccnn1C1CCN(C2CCCC2)CC1)c1ccccc1Cl | 6.27% |
| COc1ccc(N2CCN(c3ncnc4c3cnn4-c3ccc(C)cc3C)CC2)cc1 | 13.6% |
| CNc1cccc2c1C(=O)c1ccccc1C2=O | 5.62% |
| CC(C)(C)OC(=O)NCCCCCc1nnc(SCC(=O)Nc2cccc(Cl)c2)o1 | -1.82% |
| CN(C)C(=O)/C(=C/c1ccc(-c2cccc([N+](=O)[O-])c2)o1)NC(=O)c1ccccc1 | 5.68% |
| CSc1nc2ccccc2cc1/C=C(\C#N)c1ccccc1 | 9.25% |
| Cc1ccccc1C(=O)c1cccn1CC(=O)NCCCN1CCc2ccccc2C1 | -70% |
| CCN1CCN(C(=O)/C=C/c2ccc(C)cc2)CC1 | 4.54% |
| OCCC1CN(Cc2nc(-c3ccccc3)cs2)CCN1Cc1ccc(F)cc1 (stereo not shown) | -47.1% |
| N#Cc1ccc(N2CCCNCC2)nc1 | -90.9% |
| CCCc1cc(=O)oc2c(C)c(OCC(=O)NCCN3CCOCC3)ccc12 | -6.02% |
| Cc1cc(N2CCCC2)ccc1C=C(C#N)C#N | 1.28% |
| CCc1c(C)c2c(C)[nH]nc2oc1=O | 10.5% |
| Cn1cc(CC(=O)N2CCN(c3ccc(Cl)cc3)CC2)c2ccccc21 | -0.545% |
| COc1ccc(CCNCc2cc3ccc(C)cc3[nH]c2=O)cc1OC | -53.5% |
| Cc1ccc(NC(=O)c2cc(NC(=O)CCC(=O)O)ccc2N2CCCCC2)cc1 | 11.9% |
| Cc1ccc(Cn2c(=N)c(C(=O)NCc3ccco3)cc3c(=O)n4ccccc4nc32)cc1 | -67.9% |
| OCC1(Cc2cccc(F)c2)CCN(Cc2cccc3nccnc23)CC1 | -19.8% |
| CCCCOc1ccc(CSC(=N)N)cc1[N+](=O)[O-].Cl | -26.4% |
| O=C(O)C(=O)O.c1ccc(-c2ccccc2OCCCCN2CCCCCC2)cc1 | -48.2% |
| CCOC(=O)C1CCN(C/C=C/c2ccccc2[N+](=O)[O-])CC1 | -57% |

| Structure (SMILES) | hERG current change (%, negative = inhibition) at 1uM |
| --- | --- |
| COc1ccc(CCn2c(=N)c(C(=O)NCC3CCCO3)cc3c(=O)n4ccccc4nc32)cc1OC (stereo not shown) | -79.9% |
| COC(=O)C1=CN(Cc2ccc(OC)c(OC)c2)C=C(C(=O)OC)C1c1ccc(F)cc1 | 4.21% |
| Cc1ccc(C(=O)N/C(=C\c2ccc(-c3ccccc3[N+](=O)[O-])o2)C(=O)NCCN(C)C)cc1 | -29.7% |
| c1ccc(CSc2nnc(-c3ccco3)n2Cc2ccccc2)cc1 | -6.43% |
| CCOc1ccc(C(O)Cn2c(=N)n(CCN3CCCCC3)c3ccccc32)cc1.Cl (stereo not shown) | -56% |
| COc1ccc(N2CCN(C(=O)c3ccc(Br)cc3)CC2)c([N+](=O)[O-])c1 | -30.1% |
| COc1ccc(NC(=O)c2cc([N+](=O)[O-])ccc2NC(=O)CNCc2ccccn2)c(OC)c1 | 9.51% |
| O=C(N/C(=C/c1cccs1)C(=O)N1CCOCC1)c1cccs1 | 8.07% |
| COc1ccc(CN2CCNC(=O)C2CC(=O)N(C)CCC2CCOCC2)cc1OC (stereo not shown) | 13.7% |
| COc1ccc2oc(=O)cc(CN3CCOCC3)c2c1 | 10.4% |
| CCc1ccc2[nH]c(=O)c(CN(CCN3CCCC3)C(=O)NC3CCCCC3)cc2c1 | -8.52% |
| CCOC(=O)C1CCN(C(=O)c2sc3ncnc(N4CCC(C)CC4)c3c2C)CC1 | -57.3% |
| CCOC(=O)C1CCCN(C(=O)CC(c2ccccc2)c2ccccc2)C1 (stereo not shown) | -2.54% |
| CC1(c2ccccc2)CC(C)(C)N2C(=O)C3(C(C#N)=C(N)Oc4cc(O)ccc43)c3cccc1c32 (stereo not shown) | 6.18% |
| CC(=O)c1cccc(NC(=O)C(NC(C)C)c2ccccc2)c1 (stereo not shown) | 10% |
| COc1ccc(Nc2nc(N)nc(CN3CCC(Cc4ccccc4)CC3)n2)cc1 | -81% |
| O=C(COc1ccccc1Cl)N1CCCC(N2CCN(c3ccc(F)cc3)CC2)C1 (stereo not shown) | -19.5% |
| O=C(CCC(=O)N1CCOc2ccc(Cl)cc21)NCCCN1CCN(c2ccccc2F)CC1 | -22.2% |
| O=C(Cc1c(F)cccc1Cl)OCN1C(=O)c2ccccc2C1=O | 17.4% |
| O=C(O)c1ccc(S(=O)(=O)N2CCC3(CC2)CC(=O)c2ccccc2O3)cc1 | 10.5% |
| Cc1ccc(C)c(N2CCN(CCCNC(=O)Cn3cccc3C(=O)c3ccccc3C)CC2)c1 | -22.1% |
| COc1cc(NC(=S)N2CCN(C)CC2)cc(OC)c1 | 14.3% |

| Structure (SMILES) | hERG current change (%, negative = inhibition) at 1uM |
| --- | --- |
| COCC(C)n1c(C)cc(C(=O)CN2c3cccc4cccc(c34)S2(=O)=O)c1C (stereo not shown) | 7.82% |
| COC(=O)C1=C(N)Oc2cc(C)[nH]c(=O)c2C1c1ccccc1OC (stereo not shown) | 9.49% |
| O=C(CCc1nnc(-c2ccccc2)o1)NCc1cc(F)ccc1F | 0.576% |
| c1ccc2c(NC3CCCC3)nnc(NC3CCCC3)c2c1 | -70.4% |
| COCC(=O)N1CCC(n2nccc2NC(=O)c2ccccc2OC)CC1 | 14.1% |
| O=C(CSc1nc2c(sc3ccccc32)c(=O)n1CCCN1CCCC1)NCC1CCCO1 (stereo not shown) | -19.8% |
| CC(C)n1c(N2CCN(C(=O)c3cccs3)CC2)nc2ccccc21 | -26.9% |
| O=C(O)CCc1ccc(-c2ccccc2)n1-c1cccc(C(=O)O)c1 | 15.2% |
| COc1ccc(N(CC(=O)O)S(=O)(=O)c2cccnc2)cc1 | 14.2% |
| COCCCn1c(Cc2csc(Nc3cccc(Cl)c3)n2)nnc1SCC(=O)OC1CCCCC1 | -0.506% |
| COc1ccc(C(=O)C(OC(=O)c2ccccc2)c2ccccc2)cc1 (stereo not shown) | 2.14% |
| Fc1ccc(C[n+]2c(-c3ccccc3)cc(-c3ccccc3)cc2-c2ccccc2)cc1.[O-][Cl+3]([O-])([O-])[O-] | -27.1% |
| Cc1ccc(OCC(O)CN2CCc3ccccc3C2)c(C)c1.Cl (stereo not shown) | -42.6% |
| CCC1CCCCN1CCCNC(=O)c1cn(CC)c2ccc(S(=O)(=O)N(C)C3CCCCC3)cc2c1=O (stereo not shown) | -75.5% |
| NC(=O)c1nsc(C(=O)N(c2ccc(Cl)cc2)C(C(=O)NCC2CCCO2)c2cccs2)c1N (stereo not shown) | 10.7% |
| Cc1ccc(-c2cc(-c3ccccc3)cc(-c3ccccc3)[n+]2-c2ccccc2)cc1.[O-][Cl+3]([O-])([O-])[O-] | -80.4% |
| Cc1ccc(C(=O)N/C(=C\c2cccs2)C(=O)N2CCCCCC2)cc1 | -19.3% |
| CCCCN(Cc1ccccc1)C1CCN(CCc2ccccc2)CC1 | -13.4% |
| CCN(CCCNC(=O)Cn1ncc2c([nH]c3ccccc32)c1=O)Cc1ccccc1 | -2.84% |
| CCC(Sc1nc(N)c(NC(=O)c2ccc(OC)c(OC)c2)c(=O)[nH]1)C(=O)OC (stereo not shown) | -5.41% |
| CCOC(=O)c1cnc(N)nc1C(F)(F)F | -2.92% |
| CC1CCN(C(=O)COC(=O)C23CC4CC(CC(O)(C4)C2)C3)CC1 | 18.8% |

| Structure (SMILES) | hERG current change (%, negative = inhibition) at 1uM |
| --- | --- |
| CCCN1CCC(=O)N([C@H](CSc2ccc(OC)cc2)CC(C)C)CC1 | -42.3% |
| Cc1nn(CC(=O)OCC(=O)Nc2ccccc2[N+](=O)[O-])c(C)c1[N+](=O)[O-] | 7.87% |
| O=C(c1cnn2c(C(F)(F)F)cc(-c3ccco3)nc12)N1CCCc2ccccc21 | -1.81% |
| CSCc1nnc2n1-c1ccc(Cl)cc1C(c1ccccc1)=NC2 | 4.89% |
| O=C(OCCN1C(=O)c2ccccc2C1=O)c1cccs1 | 11.9% |
| COc1ccccc1C(=O)Nc1ccnn1C1CCN(C)CC1 | 4.47% |
| COc1ccc(CCN(C)CC(O)COc2ccc(C(C)=O)cc2OC)cc1OC (stereo not shown) | 8.67% |
| CCOC(=O)C1(CCOc2ccccc2)CCN(Cc2ccc(O)c(OC)c2)CC1 | -69.9% |
| C=Cc1ccc2c(c1)OCCOCCOCCOCCOCCO2 | -70.2% |
| Cl.O=C(NCCCn1ccnc1)c1ccc(S(=O)(=O)N2CCCCCC2)cc1 | 9.74% |
| COC(=O)c1sccc1NC(=O)Nc1cccc(F)c1 | 9.69% |
| O=C(c1cc(F)c(F)cc1Cl)N1CCN(c2ccc([N+](=O)[O-])c3ncccc23)CC1 | -53.6% |
| Cc1ccccc1OCC(O)Cn1c(=N)n(CCN2CCOCC2)c2ccccc21.Cl (stereo not shown) | -25.3% |
| CCCCN(C(=O)COC(=O)c1ccc(C=O)cc1)c1c(N)n(CCC)c(=O)[nH]c1=O | 11% |
| O=C(CN1CCN(S(=O)(=O)c2ccc(Br)cc2)CC1)N/N=C/c1ccncc1 | -51.8% |
| COc1ccccc1NC(=S)NC(=O)/C=C/c1cccs1 | 12.3% |
| Cc1ccc(S(=O)(=O)N2CCC(C(=O)OCC(=O)N(CC(C)C)C3CCS(=O)(=O)C3)CC2)cc1C (stereo not shown) | 10.8% |
| Cl.OC(COC(c1ccc(Cl)cc1)c1ccc(Cl)cc1)CN1CCc2ccccc2C1 (stereo not shown) | -6.99% |
| O=C(c1ccco1)N1CCN(Cc2nnc(-c3ccccc3)o2)CC1 | -6.25% |
